# Screens (PubChem)
# Hits are enriched below; roughly 7.3% of the tested compounds scored in any of these assays.
# HCMV antiviral: blocks human cytomegalovirus replication; HFF cells, HCMV-luciferase reporter, 72 h; active compounds read low; activity change, negative = inhibition, % at 57.5 µM; 410,000 compounds, 4.5% hits; AID 1259415; in the data active means activity change below about -60%; inconclusive means no clear call, values can overlap the other calls; inactive means above about -39%
#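 Luciferase read-out from HCMV-luciferase-infected HFFs (MOI 1 PFU/cell) 72 h post infection at 37C; compounds added after 16 h cell attachment; activity normalized between buffer-only basal and Salinomycin (10uM) inhibitor controls.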
# AmpC detergent: inhibitors of E. coli AmpC beta-lactamase with detergent; P00811; AmpC hydrolysis of nitrocefin, absorbance 480 nm, 0.01% Triton; Potency, µM (doses to about 114 µM), usual class: inhibitors; 370,000 compounds, 0.041% hits; further: nearly all actives have a fitted effect of over 25% in size
# Target sequence (P00811 whole entry, looked up): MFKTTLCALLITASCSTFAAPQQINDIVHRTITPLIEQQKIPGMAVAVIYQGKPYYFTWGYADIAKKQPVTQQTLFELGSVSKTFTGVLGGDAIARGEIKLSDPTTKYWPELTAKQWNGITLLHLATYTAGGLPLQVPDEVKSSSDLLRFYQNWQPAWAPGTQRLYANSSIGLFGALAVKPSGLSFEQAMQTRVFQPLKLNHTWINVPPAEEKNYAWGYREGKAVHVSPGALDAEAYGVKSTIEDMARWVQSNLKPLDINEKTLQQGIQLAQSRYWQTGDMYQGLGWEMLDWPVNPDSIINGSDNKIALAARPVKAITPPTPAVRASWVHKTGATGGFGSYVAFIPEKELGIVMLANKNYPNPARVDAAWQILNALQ
#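 AmpC (5.3 nM in the dispensed reagent) in 20 mM phosphate pH 7.0 with 0.01% (detergent screen) or 0.0001% Triton X-100 was preincubated with compounds for 15 min at room temperature. Nitrocefin was then added from an 800 uM solution, and hydrolysis was followed at 480 nm.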
# HCV inh: inhibitors of hepatitis C virus infection | AID 651820 | Potency, µM (top dose mostly 41.8 µM), hits mostly inhibitors | Huh7.5.1 HCVcc-Cre infection, luciferase reporter, 44 h | 340,000 compounds, 3.4% hits
#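 Cells seeded at 1,000/well and cultured 4 h, then compounds added followed by HCVcc-Cre virus (~0.5 moi). After 44 h further culture, luciferase substrate was added, plates held 15 min at room temperature, and luminescence read for 15 sec.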
# FMDV inh: blocks foot and mouth disease virus. 410,000 compounds, 1.2% hits. FMDV antiviral cell-based qHTS. AID 1159524. Potency, µM (top dose mostly 57.9 µM), actives largely listed as inhibitors; calls by dose curve; tested in HEK293T cells; further: read-out not given here; nearly all actives have a fitted effect of over 45% in size
# AmpC no deterg: inhibitors of E. coli AmpC beta-lactamase without detergent | P00811 | AmpC nitrocefin hydrolysis, absorbance 480 nm, 0.0001% Triton | Potency, µM (titrated, usually from 57.1 µM), actives largely listed as inhibitors | 330,000 compounds, 0.52% hits; further: nearly all actives have a fitted effect of over 20% in size
#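 20 mM phosphate pH 7.0 + 0.01% (detergent screen) or 0.0001% Triton X-100; 5.3 nM AmpC reagent; cpd preinc 15 min RT; nitrocefin (800 uM stock) to start; A480 q20 s × 4 min; Activity was normalised to no-enzyme and no-compound control wells.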
# Numbers stand for hits; - = inactive; ? = inconclusive; . = no result shown; + = active, no number; ! = not active in a repeat. Unless noted, the call rests on the fitted dose curve; in most records, active means well fitted curve in the direction sought with a large enough effect; inconclusive means small, poorly fitted or top-dose-only effect, or another doubt; inactive means no such curve, though single readings can be large; an effect the other way counts as inactive or inconclusive.
SMILES,HCMV antiviral,AmpC detergent,HCV inh,FMDV inh,AmpC no deterg
Cc1ccc(CN2CCc3nnc(C(NC(=O)c4ccoc4)C(C)C)n3CC2)cc1C (stereo not drawn),.,.,.,-,.
O=C(Nc1ccc(C(=O)c2ccccc2)cc1)c1ccccc1,-,-,2.8µM,-,-
COc1ccccc1Nc1nnc(SCC(=O)Nc2nc(-c3ccc(F)cc3)cs2)s1,-88,-,-,-,16µM
Cc1cccc2cc(C(c3nnnn3Cc3ccccc3)N3CCCc4ccccc43)c(=O)[nH]c12 (stereo not drawn),-83,-,.,-,-
CC(O)(c1ccccc1)c1nc(-c2ccc(S(C)(=O)=O)cc2)cs1 (stereo not drawn),-,.,.,-,.
COc1ccc(-c2nc3ccccn3c2CN2CCN(c3ccccc3F)CC2)cc1,-60.8,-,?,-,-
COc1ccc(N2CCC[C@@H]2/C=C/C(=O)OC(C)(C)C)cc1,-,.,.,.,.
Cc1nc(Sc2ccccc2)c(C#N)c(C)c1[N+](=O)[O-],-103,-,?,?,-
CCn1c2ccccc2c2cc(NS(=O)(=O)c3ccc(C)cc3)ccc21,-60,-,?,-,-
COc1cccc(NC(=O)CSc2nc(=O)[nH]c3c2CCCC3)c1,-,-,.,-,.
Cn1c(CBr)c(C(=O)c2ccc([N+](=O)[O-])cc2)c(=O)n(C)c1=O,-,-,-,-,-
C[C@H]1CN([C@@H](C)CO)C(=O)CCCn2cc(nn2)CO[C@@H]1CN(C)S(=O)(=O)c1ccccc1F,-,.,.,.,.
N#Cc1ccccc1S(=O)(=O)N1CCC(C(=O)Nc2cccc(C(=O)NC3CC3)c2)CC1,-,-,-,?,-
OCCCn1c(C2CCCN2c2nc(-c3ccc(Cl)cc3)cs2)nc2cc(Cl)c(Cl)cc21 (stereo not drawn),-,.,?,-,.
C[n+]1ccc(/C=C/c2ccccc2O)c2ccccc21,-97,-,-,-,-
CN(C)c1ccc(C(CNC(=O)c2ccc(C(C)(C)C)cc2)N2CCOCC2)cc1 (stereo not drawn),-,-,.,-,.
Cc1ccc(C(=O)N2CCc3cc(CNS(=O)(=O)c4ccc(Cl)s4)ccc32)cc1,-,-,.,-,.
O=C(Nc1ccnn1C1CCN(Cc2ccc3nonc3c2)CC1)c1cccc(F)c1,-,-,?,-,-
COC(=O)C1=C(c2ccc(F)cc2F)C[C@@H]2CC[C@H]1N2C(=O)N1CCC(O)CC1,-62,-,-,-,-
CCOC(=O)CCCCCCCCCCCCC1C=CCC1 (stereo not drawn),.,.,.,-,.
O=C(COc1ccc(C(=S)N2CCCC2)cc1)Nc1ccccc1C(F)(F)F,-65,-,-,-,-
O=C(CCCCCn1c(=S)[nH]c2ccc(N3CCOCC3)cc2c1=O)NCc1ccc(Cl)cc1,-75.0,?,-,?,-
CC(=O)c1ccc(-c2ccc(C(=O)Nc3nc(-c4ccccn4)cs3)o2)cc1,-,.,2.5µM,-,-
CC(NC(=O)c1c(O)nc2ccccn2c1=O)c1ccccc1 (stereo not drawn),-,-,.,-,.
O=C(/C=C/c1c[nH]c2ccccc12)c1ccccc1,-,-,?,-,16µM
SMILES,HCMV antiviral,AmpC detergent,HCV inh,FMDV inh,AmpC no deterg
Nc1cc(Cl)cc2c1-c1ccc(Cl)cc1C2O (stereo not drawn),?,.,?,-,.
CCn1c2ccccc2c2cc(NC(=O)CN3CCCC3)ccc21,-,-,?,-,-
COc1ccc(C(C(=O)c2ccccc2)c2ccccc2)cc1 (stereo not drawn),-82,.,.,-,.
CCCCCn1c(CN2CCN(c3cccc(Cl)c3)CC2)nc2c1c(=O)[nH]c(=O)n2C,-,-,-,?,-
CCOc1cc(C(=O)NCC(c2ccc(N(C)C)cc2)N2CCOCC2)cc(OCC)c1OCC (stereo not drawn),-62,-,.,-,.
CCOC(=O)c1c(-c2ccccc2)csc1NC(=O)CSc1nc(C)cc(C)n1,-81.9,-,?,?,-
O=C(Nc1nc(-c2ccc3c(c2)OCCO3)cs1)c1ccc(S(=O)(=O)N2CCCCC2)cc1,-99.8,?,?,.,-
CCc1ccc(C2=NN(C(=O)CCC(=O)O)C(c3cccs3)C2)cc1 (stereo not drawn),-,-,-,-,-
CCc1cccc(OCC(=O)Nc2ccc(S(=O)(=O)N3CCCC3)cc2)c1,-,-,11µM,-,-
CCOc1c(OC(C)=O)ccc(/C=C/c2ccc3cccc(OC)c3n2)c1[N+](=O)[O-],-,?,10µM,-,-
Cc1ccc(S(=O)(=O)CCSc2ccc(C(F)(F)F)cn2)cc1,-,-,-,-,-
CCC(=O)N1CCc2cc(S(=O)(=O)CCC(=O)NCc3ccc(F)cc3)ccc21,-,-,.,-,.
COc1cc(=O)n2c(c1C(=O)NCc1ccc3c(c1)OCO3)CCN(C(=O)c1ccccc1F)CC2,.,.,.,-,.
CCN(CC)CCNC(=O)c1ccc(NC(=O)c2cccc(S(=O)(=O)N3CCCCCC3)c2)cc1,-,.,?,-,.
Cn1c(/C(C#N)=C(\O)c2cccc(F)c2)nc2ccccc21,-,-,-,-,-
O=C(C[n+]1ccc(C(=O)c2ccccc2)cc1)Nc1ccc(C(F)(F)F)cc1,-,-,2µM,-,-
Cc1occc1C(=O)Nc1nnc(C(F)(F)F)s1,-,-,-,-,-
CCOC(=O)c1cnc2ccccc2c1NCCc1ccc(OC)c(OC)c1,-,-,?,?,-
CCOc1cc(N2CCOCC2)c(OCC)cc1NC(=O)Cc1cccc(OC)c1,-,-,-,-,-
Cc1cccc(C(=O)N(Cc2nc(-c3ccc(Cl)cc3)no2)C(C)C)c1,-,-,.,-,.
O=c1c2ccccc2nc(/C=C/c2ccc3c(c2)OCO3)n1-c1cccc(O)c1,?,?,-,-,-
COc1ccc(OCC(=O)Nc2ccc(S(=O)(=O)N3CCCCC3)cc2)cc1,-,-,-,-,-
Cc1ccc(/C=C/C(=O)Nc2ccc(Cl)cc2Cl)cc1,-,-,.,-,.
Cc1ccc(-c2csc3nc4c5ccccc5c(NCCCN(C)C)nn4c(=O)c23)cc1,-99,-,-,-,-
O=C(Nc1ccc(Cl)cc1)Nc1csc([N+](=O)[O-])c1,-103.4,-,?,-,-
CN(C(=S)Oc1ccc(C(=O)Nc2ccccc2)cc1)c1ccccc1,-67,-,?,-,-
CN1C(=O)/C(=C/c2ccccc2Cl)Sc2ccc(C(=O)NCc3cccnc3)cc21,-,-,-,40µM,-
Cc1c(Cl)cccc1NC(=S)NCCc1ccccn1,-69,-,-,-,-
